We go through seven compounds from PubChem BioAssay (NCI).

Experiment in all cases: NCI-60 one-dose screen, 48 h (100 = growth as untreated, 0 = no growth, -100 = all killed)
Common to all, as to settings: 10 µM unless noted

The subject of experiment [1] is NCI-H23 lung.
Experiment [2] relates to NCI-H226 lung.
For experiment [3], the system named is NCI-H322M lung.
In experiment [4] the test system is HOP-62 NSCLC.
Experiment [5] deals with NCI-H460 lung.
The test system of experiment [6] is HOP-92 NSCLC.
Experiment [7] relates to NCI-H522 lung.
In experiment [8] the test system is A549/ATCC NSCLC.
Experiment [9] has as its system 786-0 renal.
Experiment [10] concerns COLO 205 colon.
The test system of experiment [11] is DU-145 prostate.
Experiment [12] has as its system K-562 leukemia.
In experiment [13] the test system is MALME-3M melanoma.
The test system of experiment [14] is MDA-MB-231 breast.
Experiment [15] concerns RXF 393 renal.
The test system of experiment [16] is SF-268 CNS.
Experiment [17] deals with SF-295 CNS.
Experiment [18] deals with SF-539 CNS.
In experiment [19] the test system is UACC-257 melanoma.
Experiment [20] deals with M14 melanoma.

The structures appear in SMILES notation. The panel holds about 83,000 compounds, 20% with a hit somewhere; the sample as a whole holds those more often.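 Plates (96-well) were seeded with cells, treated with compound at one concentration, and incubated for 48 hours before percent growth was determined.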 A number with no mark means an inactive call. Calls of active or inactive are those of the source. Rule for the calls: active = growth percent below 10; inactive = the rest.

Regarding `O=C(C[P+](c1ccccc1)(c1ccccc1)c1ccccc1)c1ccccc1`, the growth in [1] was 91.9%; in experiment [2], 99.4%; in experiment [3] it was 92.2%; in [4], 94.7%; in experiment [5], 97.7%; in experiment [6], 55.9%. In addition, the growth is 61.4% in experiment [7]; 90.1% in experiment [8]; 99.6% in [9]; 89.6% in [10]; 102% in [11]; 84% in [12]. Also, the growth in experiment [13] is 110%; in [14], 84.5%; in [15], 107%; in [16] it was 94.6%; in experiment [17], 87.4%; in experiment [18], 104%. Besides, the growth was 101% in experiment [19] and 106% in [20].
Turning to `S=C(S)OCN1CCOCC1`, the growth was 93.8% in experiment [1]; 97% in experiment [2]; 98% in experiment [3]; 108% in [4]; 90.3% in experiment [5]; 86.4% in experiment [6]. For the same compound, the growth in experiment [7] was 1.59% (active); in experiment [8], 91.6%; in experiment [9], 108%; in [10], 20.7%; in experiment [11], 86%; in experiment [12], 77.3%. Further, the growth in experiment [13] is 87.5%; in experiment [14], 116%; in experiment [15], 107%; in experiment [16], 97.9%; in experiment [17], 95.6%; in [18], 101%. The growth in [19] was 42.6%; in experiment [20], 77.4%.
Consider `O=C1/C(=C\c2ccc([N+](=O)[O-])cc2)CS(=O)(=O)C/C1=C/c1ccc([N+](=O)[O-])cc1`, for which the growth in experiment [1] is -83.2% (active); in experiment [2] it was -67.2% (active); in experiment [3] it was -93.7% (active); in [4] it was -95.2% (active); in [5], -54.5% (active); in [6], -79.1% (active). Besides, the growth is -79.9% (active) in experiment [7]; -50% (active) in experiment [8]; -96.5% (active) in experiment [9]; -82.4% (active) in [10]; -78.2% (active) in experiment [11]; -27.8% (active) in experiment [12]. Further, the growth was -62.7% (active) in [13]; -86.9% (active) in experiment [14]; -100% (active) in [15]; -49% (active) in experiment [16]; -16% (active) in experiment [17]; -64% (active) in experiment [18]. The growth was -89.8% (active) in [19] and -92.2% (active) in [20].
Regarding `CCCCCCCCCCCCCCCCCC1=NCCCN1CCO`, the growth in experiment [1] is 106%; in [2], 103%; in experiment [3], 101%; in [4], 90.7%; in experiment [5], 105%; in [6] it was 95.5%. Moreover, the growth in experiment [7] is 103%; in experiment [8], 94.7%; in experiment [9], 104%; in [10] it was 108%; in [11], 108%; in experiment [12], 100%. Further, the growth in [13] is 97.4%; in experiment [14] it was 87.8%; in [15], 124%; in experiment [16], 98.9%; in experiment [17] it was 96%; in experiment [18], 103%. Also, the growth is 96.1% in experiment [19] and 99.7% in experiment [20].
In the case of `Cc1cc(C(=C2C=CC(=Nc3ccccc3)C=C2)c2ccc(Nc3ccccc3)cc2)ccc1N`, the growth is -32.2% (active) in experiment [1]; -84.4% (active) in experiment [2]; -34.4% (active) in experiment [3]; -85.2% (active) in experiment [4]; -83.9% (active) in experiment [5]; -92.9% (active) in [6]. In addition, the growth is -81.3% (active) in experiment [7]; -91.9% (active) in experiment [8]; -84.1% (active) in experiment [9]; -65.1% (active) in experiment [10]; -97.2% (active) in [11]; 14.1% in experiment [12]. Also, the growth was -63.6% (active) in [13]; -56% (active) in experiment [14]; -93.7% (active) in experiment [15]; -68.7% (active) in experiment [16]; -71.9% (active) in experiment [17]; -60.8% (active) in experiment [18]. The growth in experiment [19] was -91.6% (active).
Regarding `Oc1ccc2ccccc2c1N=Nc1nccs1`, the growth in experiment [1] was 40%; in experiment [2], -0.189% (active); in experiment [3], 15.7%; in [4] it was 20.2%; in experiment [5], 10.2%; in [6] it was 46.9%. Further, the growth in experiment [7] was 178%; in experiment [8], 43.6%; in experiment [9], -40.2% (active); in experiment [10] it was 21.4%; in experiment [11], 20.5%; in [12] it was 10.4%. The growth in experiment [13] was 29.2%; in experiment [14], 28.8%; in experiment [15] it was 47.3%; in experiment [16], 1.32% (active); in experiment [17], 31.4%; in experiment [18] it was 15.2%. In addition, the growth is 66% in [19] and 26.3% in [20].
For `CCOC(=O)c1cc(CC)sc1NC(=O)CC(C)=O`, the growth is 43.2% in experiment [1]; 70.1% in experiment [2]; 95.3% in experiment [3]; 73% in experiment [4]; 50.9% in [5]; 59% in experiment [6]. Besides, the growth in experiment [7] was 34.4%; in experiment [8] it was 78%; in experiment [9], 54.5%; in experiment [10] it was 90.2%; in [11], 48.2%; in experiment [12] it was 21.8%. Besides, the growth was 62.2% in experiment [13]; 54.9% in experiment [14]; 61.7% in experiment [15]; 60.1% in experiment [16]; 43.2% in experiment [17]; 56.1% in experiment [18]. The growth in [19] is 95.6%; in [20], 88.6%.
